{"source": "PubChem BioAssay AID777", "about": "(Sanford-Burnham Center for Chemical Genomics, 2007)", "note": "Out of some 96,000 compounds screened, about 19,000 (20%) were called active.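 How the source made its calls: active means blocking of liver enzyme CYP2C9 beyond about 50% at 5 µM (limit read from the data); inactive means the rest.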 Only a sample is shown.", "data": [{"biological_target": "Cytochrome P450 2C9 (Homo sapiens) (UniProt P11712)", "sequence (P11712 whole entry, looked up)": "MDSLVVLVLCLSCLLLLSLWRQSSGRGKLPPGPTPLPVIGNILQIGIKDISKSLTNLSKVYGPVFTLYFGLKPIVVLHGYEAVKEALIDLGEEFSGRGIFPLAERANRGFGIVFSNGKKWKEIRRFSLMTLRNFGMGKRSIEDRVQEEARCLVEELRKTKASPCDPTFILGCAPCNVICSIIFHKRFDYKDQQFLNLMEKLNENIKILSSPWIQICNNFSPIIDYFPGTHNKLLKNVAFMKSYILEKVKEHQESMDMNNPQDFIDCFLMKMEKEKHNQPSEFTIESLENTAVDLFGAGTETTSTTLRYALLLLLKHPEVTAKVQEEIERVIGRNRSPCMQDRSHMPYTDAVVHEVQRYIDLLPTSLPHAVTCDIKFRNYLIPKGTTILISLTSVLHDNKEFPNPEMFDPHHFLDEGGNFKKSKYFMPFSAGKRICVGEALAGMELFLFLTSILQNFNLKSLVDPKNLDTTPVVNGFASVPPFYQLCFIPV", "experiment": "blockers of cytochrome P450 2C9 activity – biochemical, luminescence, ADME assay, primary screen (AID 777)", "conditions": "CYP2C9 Supersomes, luciferin-H conversion, at 5 µM, stronger effect = higher value", "values": [{"smiles": "CCNC(=S)Nc1cccc(Cl)c1C", "inhibition": "16% (inactive)"}, {"smiles": "CCn1nnc(NC(=O)c2cc(Cl)c(OC)c(Cl)c2)n1", "inhibition": "-1.7% (inactive)"}, {"smiles": "O=C(CCn1c(SCC(=O)c2ccccc2)nc2ccccc2c1=O)NCc1ccc(F)cc1", "inhibition": "91.5% (active)"}, {"smiles": "Cc1ccccc1-c1nnn(CC(=O)c2ccc(S(=O)(=O)N3CCCC3)cc2)n1", "inhibition": "9% (inactive)"}, {"smiles": "S=c1nccc(-c2cc(Cl)sc2Cl)[nH]1", "inhibition": "-6.6% (inactive)"}, {"smiles": "N#Cc1nc(COc2ccc(-c3ccccc3)cc2)oc1NCc1cccnc1", "inhibition": "70.7% (active)"}, {"smiles": "Nc1nc(SCc2ccccc2Cl)n[nH]1", "inhibition": "-6.7% (inactive)"}, {"smiles": "Nc1ccc(Oc2ccc(Cl)cc2)cc1", "inhibition": "22.5% (inactive)"}, {"smiles": "COc1ccc(CCN(C(=O)COc2ccccc2)c2nc(-c3ccccc3)cs2)cc1OC", "inhibition": "75.2% (active)"}, {"smiles": "CCC(=O)NC(Nc1cc(C)ccn1)(C(F)(F)F)C(F)(F)F", "inhibition": "23.8% (inactive)"}, {"smiles": "O=C(Nc1ccn(Cc2ccccc2F)n1)c1ccc(COc2ccc(Cl)cc2Cl)o1", "inhibition": "92.6% (active)"}, {"smiles": "CCN1C(=O)c2cccc3c(N)ccc1c23", "inhibition": "7.7% (inactive)"}, {"smiles": "COC(=O)c1[nH]c2ccccc2c1NC(=O)CN1CCCc2ccccc21", "inhibition": "88.7% (active)"}, {"smiles": "Cc1nn(-c2cc(Cl)ccc2N)c(=O)c2ccccc12", "inhibition": "2.2% (inactive)"}, {"smiles": "CCn1c(SCC(=O)Nc2nc3ccc(OC)cc3s2)nnc1-c1ccoc1C", "inhibition": "68.2% (active)"}, {"smiles": "Cc1nnc(SCc2cc(=O)[nH]c(N3CCN(Cc4ccccc4)CC3)n2)s1", "inhibition": "56.4% (active)"}, {"smiles": "CCCCSc1nnc(-c2ccc(NC(=O)CC)cc2)n1C", "inhibition": "-15.8% (inactive)"}, {"smiles": "Cc1ccc(-n2c(=O)c(C#N)cc3c(=O)n4ccccc4nc32)cc1C", "inhibition": "-2.8% (inactive)"}, {"smiles": "CCCC(=O)Nc1cc(OCC)c(NC(=O)NC2CCCCC2)cc1OCC", "inhibition": "4.7% (inactive)"}, {"smiles": "O=C(c1ccco1)N1CCN(C(=O)C2CCCN(S(=O)(=O)c3cccc4nsnc34)C2)CC1", "note": "(stereo not given)", "inhibition": "12.6% (inactive)"}, {"smiles": "Cc1ccc(C2CC(c3cccc(Br)c3)n3nc(N)nc3N2)cc1", "note": "(stereo not given)", "inhibition": "5.1% (inactive)"}, {"smiles": "Cc1cc(C)c([N+](=O)[O-])cc1-c1ccc(/C=N/NC(=O)c2nonc2N)o1", "inhibition": "22.2% (inactive)"}, {"smiles": "O=c1[nH]n(-c2cccc(Cl)c2)c2ncccc12", "inhibition": "-10.7% (inactive)"}, {"smiles": "CCOC(=O)CSc1nc2c(c(=O)n(Cc3ccccc3Cl)c(=O)n2C)n1C", "inhibition": "-7.5% (inactive)"}, {"smiles": "CCOC(=O)NC(C(F)(F)F)(C(F)(F)F)P(=O)(c1ccccc1)c1ccccc1", "inhibition": "-2.2% (inactive)"}, {"smiles": "CC1CN(c2nc(-c3ccccc3)nnc2-c2ccccc2)CC(C)O1", "note": "(stereo not given)", "inhibition": "14.1% (inactive)"}, {"smiles": "CCOC(=O)n1c(SCC(=O)N(CC)CC)nc2ccccc21", "inhibition": "30.9% (inactive)"}, {"smiles": "COc1ccc(N2CCN(CCNC(=O)CCN3C(=O)COc4ccccc43)CC2)cc1", "inhibition": "-2.8% (inactive)"}, {"smiles": "CCN(CC(=O)NCc1cccs1)c1nnnn1-c1ccccc1", "inhibition": "-1.7% (inactive)"}, {"smiles": "C=C(C)Cn1c(C)cc(C)c(S(=O)(=O)c2ccccc2C)c1=O", "inhibition": "36.5% (inactive)"}, {"smiles": "COc1ccc(S(=O)(=O)NCc2ccc(C(=O)N(C)Cc3ccco3)cc2)cc1", "inhibition": "63.2% (active)"}, {"smiles": "COc1ccc(-c2c3c(=O)n(C)c(=O)n(C)c3cn2-c2cccc(OC)c2)cc1", "inhibition": "4.2% (inactive)"}, {"smiles": "O=C(Nc1ccc(S(=O)(=O)N2CCCCC2)cc1)c1cnccn1", "inhibition": "23.2% (inactive)"}, {"smiles": "Cc1cc(Cl)c(S(=O)(=O)Nc2ccc3c(c2)OCCO3)cc1OCC(N)=O", "inhibition": "19.9% (inactive)"}, {"smiles": "CCCc1cc(=O)oc2c(C)c(O)c(CN3CCCCC3)cc12", "inhibition": "69.5% (active)"}, {"smiles": "Cc1cc(NC(=O)Nc2ccccc2)n(-c2ccccc2)n1", "inhibition": "14.5% (inactive)"}, {"smiles": "O=C1CCCC(O)=C1C=NCCc1ccccc1", "inhibition": "6.6% (inactive)"}, {"smiles": "Cc1ccc(C2CC(=O)NC(SCC(=O)OCc3ccccc3)=C2C#N)o1", "note": "(stereo not given)", "inhibition": "97% (active)"}, {"smiles": "CCOc1c2ccc(C(=O)NCc3ccc4c(c3)OCO4)cc2nn1C", "inhibition": "41.4% (inactive)"}, {"smiles": "Cc1nc2nc(C)c(CCC(=O)N3CCN(c4ccccc4)CC3)c(C)n2n1", "inhibition": "0.9% (inactive)"}, {"smiles": "Cc1ccc(F)c(NC(=O)CCc2ccccc2)c1", "inhibition": "-15.7% (inactive)"}, {"smiles": "COC(=O)c1cccc(NC(=O)CSc2nc(C)cc(=O)[nH]2)c1", "inhibition": "42.6% (inactive)"}, {"smiles": "CN1CCN(S(=O)(=O)c2ccc3[nH]cc(C(=O)O)c(=O)c3c2)CC1", "inhibition": "2.4% (inactive)"}, {"smiles": "CCOC(=O)C1CCN(C(=O)COc2cc(C)c(Br)c(C)c2)CC1", "inhibition": "15.8% (inactive)"}, {"smiles": "CC1CCC(N2CC(=O)N(Cc3ccc4c(c3)OCO4)C(c3ccc(F)cc3)C2=O)CC1", "note": "(stereo not given)", "inhibition": "39.6% (inactive)"}, {"smiles": "O=C(CSCc1ccccc1)N1CCc2ccccc21", "inhibition": "-12.4% (inactive)"}, {"smiles": "CCn1c(SCC(=O)Nc2ccc(S(=O)(=O)Nc3onc(C)c3C)cc2)nnc1-c1ccccc1", "inhibition": "18.2% (inactive)"}, {"smiles": "COc1ccc(C(=O)N(CCN2CCOCC2)CC(=O)NC2CCCC2)cc1OC", "inhibition": "-13.4% (inactive)"}, {"smiles": "CC(C)NS(=O)(=O)c1ccc(OCC(=O)Nc2ccc3c(c2)OCCO3)cc1", "inhibition": "40.9% (inactive)"}, {"smiles": "COC(=O)CSc1nc(C2CC2)nc2ccccc12", "inhibition": "48% (inactive)"}, {"smiles": "COc1ccc(-c2nnc(SC(=O)N3c4ccccc4Sc4ccccc43)o2)cc1", "inhibition": "83.1% (active)"}, {"smiles": "COc1ccccc1NC(=O)/C=C/C(N)=O", "inhibition": "-19.3% (inactive)"}, {"smiles": "CCC(CC)C(=O)Nc1cccc(C(=O)N2CCCC2)c1", "inhibition": "12.7% (inactive)"}, {"smiles": "CCN(CC)c1ccc(NC(=O)c2ccc(Cl)nc2)cc1", "inhibition": "-69.8% (inactive)"}, {"smiles": "O=C(Nn1cc(C(=O)N2CCN(c3ccccc3F)CC2)c2ccccc2c1=O)c1cnccn1", "inhibition": "20.7% (inactive)"}, {"smiles": "COc1ccc(C(=O)Nc2ccccc2C(=O)N/N=C/c2ccc(O)c(OC)c2)cc1", "inhibition": "73.4% (active)"}, {"smiles": "COc1cc(NS(=O)(=O)c2ccc(N=Cc3c(C)[nH]n(-c4ccccc4)c3=O)cc2)nc(OC)n1", "inhibition": "-9.3% (inactive)"}, {"smiles": "COc1cccc(OC)c1C(=O)Nc1nnc(C(C)C)s1", "inhibition": "20.1% (inactive)"}, {"smiles": "CCN(CC)CCCNC(=O)c1cc(-c2cccc(Cl)c2)on1", "inhibition": "10.4% (inactive)"}, {"smiles": "CC(N)C12CC3CC(CC(O)(C3)C1)C2", "note": "(stereo not given)", "inhibition": "-4% (inactive)"}, {"smiles": "CN(C)S(=O)(=O)c1ccc(NC(=O)COC(=O)c2n[nH]c3ccccc23)cc1", "inhibition": "13.8% (inactive)"}, {"smiles": "Cc1cccc(Nc2ccccc2C(=O)NCc2ccco2)c1C", "inhibition": "27.2% (inactive)"}, {"smiles": "COc1cc(/C=C(\\C#N)c2nc3c(s2)CC(C)CC3)ccc1O", "note": "(stereo not given)", "inhibition": "-74.5% (inactive)"}, {"smiles": "Cc1c(Br)cc(C(=O)N2CCCCCC2)c(C)c1C", "inhibition": "-38.3% (inactive)"}, {"smiles": "Cc1nn(C(=O)c2ccoc2C)c(N)c1-c1ccccc1", "inhibition": "26.4% (inactive)"}]}]}
